TbREL1 inh – TbREL1 RNA ligase inhibitors, primary screen, biochemical, FRET fluorescence | TbREL1 RNA ligation | inhibition, % at 9.66 µM | hit rate 0.49% among 89,000 | AID 1117264, 2014;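 active = inhibition above the mean inhibition across all screened compounds plus 3 SD, cut at about 11% in these data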;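 note: 0% = plate median of test wells and 100% = NSC42067 control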
Target sequence (P86926 whole entry, looked up): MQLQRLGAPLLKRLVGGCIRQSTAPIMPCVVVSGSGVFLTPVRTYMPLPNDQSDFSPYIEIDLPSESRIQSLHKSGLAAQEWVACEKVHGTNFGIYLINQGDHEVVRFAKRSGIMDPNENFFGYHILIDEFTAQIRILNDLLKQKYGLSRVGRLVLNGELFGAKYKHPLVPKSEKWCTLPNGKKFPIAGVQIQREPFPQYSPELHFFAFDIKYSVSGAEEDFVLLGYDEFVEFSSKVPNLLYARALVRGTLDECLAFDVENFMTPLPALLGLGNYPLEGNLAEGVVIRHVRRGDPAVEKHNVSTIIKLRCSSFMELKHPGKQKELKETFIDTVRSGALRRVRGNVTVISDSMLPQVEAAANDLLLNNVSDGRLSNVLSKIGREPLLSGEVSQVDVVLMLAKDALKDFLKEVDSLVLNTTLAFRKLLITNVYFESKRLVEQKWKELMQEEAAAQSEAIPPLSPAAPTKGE
An asterisk follows results filed as active. The full list was thinned out, with hits kept by preference.

SMILES | TbREL1 inh
c1ccc(SCc2cn3cccnc3n2)nc1 | 1
CNC(=O)C[C@@H]1CC[C@@H]2[C@H](COc3ccc(NC(=O)c4cccc(F)c4)cc3C(=O)N2C)O1 | 1
CCOc1ccc(-n2c(SCc3nc4ccccc4[nH]3)nnc2-c2cccc(Cl)c2)cc1 | -2
Cc1cccc(NC(=O)NN(C(=O)c2ccccc2Cl)C(C)(C)C)c1 | -2
COc1cccc2c(NCc3ccccc3)nc(-n3c(N)nc4ccccc43)nc12 | 2
O=C1C(Cc2ccccc2)S/C(=N/N=C/c2ccco2)N1c1ccccc1 (stereo not given) | -4
COc1ccc(CN(C)CCc2ccccn2)c(OC)c1OC | 18*
O=c1/c(=C/c2ccco2)sc2n1CN(c1ccccc1)CN=2 | 4
CCCN(CC1CC1)c1nc(C)nc2c1nnn2Cc1ccccc1 | 6
CN(C)CCCN(C(=O)c1ccc(S(=O)(=O)N2CCCCC2)cc1)c1nc2cc3c(cc2s1)OCO3 | 11
CCC(C)(C)C(=O)N1CCc2cc(S(=O)(=O)N(C)Cc3ccco3)ccc21 | -4
COC(=O)[C@]12C[C@H](CC(=O)NCc3cccc(C(F)(F)F)c3)C(=O)N(Cc3ccc4c(c3)OCO4)C1=C[C@H](C(C)C)O[C@@H]2C1CC1 | 0
COc1ccc(C2=Nn3c(nnc3C3CCCCC3)SC2)cc1 | -1
CN(C)CCCN(C(=O)c1ccc(S(=O)(=O)N2CCCC2)cc1)c1nc2ccc(Br)cc2s1 | 10
COC(=O)c1ccc(Cn2cc([N+](=O)[O-])cn2)cc1 | 3
COc1ccc(-c2c[n+](CC(=O)OC3CC(C)CCC3C(C)C)c3n2CCC3)cc1 (stereo not given) | 15*
COc1cc(C(=O)NNC(=O)c2ccc(NC(C)=O)cc2)cc(OC)c1OC | 1
COc1cccc(C(=O)N(CCN2CCOCC2)Cc2ccc(OC)c(OC)c2)c1 | 1
CCCC1S/C(=N/N=C/c2ccco2)NC1=O (stereo not given) | 2
CN1CCCCC(NC(=O)COCc2ccccc2)C1=O (stereo not given) | 0
COc1cc(C(=O)NC2CCCCN(Cc3ccc(Cl)cc3)C2=O)cc(OC)c1OC (stereo not given) | 8
CN(C(=O)/C=C/c1ccco1)c1ccccc1C(=O)O | 2
c1ccc(-n2c(SCc3cccc4ccccc34)nnc2-c2ccccn2)cc1 | 4
COc1ccc(Cn2c(C)nc3c(c2=O)c2nc4ccccc4nc2n3Cc2ccco2)cc1 | 11*
Nc1nc(Nc2cccc(Cl)c2)nc(NCc2ccco2)c1[N+](=O)[O-] | 11*
SMILES | TbREL1 inh
C#CCOCCOCCOCCNc1nc(N2CCN(C(=O)[C@H]([C@@H](C)CC)n3cc(CCCCN)nn3)CC2)nc(N2CCN(C(=O)[C@H](C)n3cc(CCC(=O)O)nn3)CC2)n1 | 7
COc1ccc(CC2CCN(c3ncnc4sccc34)CC2)cc1 | 0
CC(C)C[C@H](NC1(C(=O)NC2CCCCC2)CCCCC1)C(=O)NCC(c1ccccc1)c1ccccc1 | -1
CC1CN(S(=O)(=O)c2ccc(C(=O)Nc3ccc(S(=O)(=O)N4CCOCC4)cc3)cc2)CC(C)O1 (stereo not given) | -1
COc1cc(C(=O)/C=C/c2cccnc2)c([N+](=O)[O-])cc1OC | 2
COC(=O)CN(c1cc(Cl)ccc1OC)S(=O)(=O)c1ccc(C)cc1 | 3
Cc1ccc2nc(N(CCCN(C)C)C(=O)c3ccc(S(=O)(=O)N4CCc5ccccc5C4)cc3)sc2c1 | 0
COc1ccc(Br)cc1CNc1ccc(O)cc1 | 24*
Cc1cccc(-n2c(=O)[nH]c3c(C(N)=O)nc(C(C)C)nc32)c1 | 0
Cc1occc1C(=O)N/N=C/c1ccc[nH]1 | 0
O=c1cc(-c2ccc(O)c(O)c2)oc2cc(O)c([C@@H]3O[C@H](CO)[C@@H](O)[C@H](O)[C@H]3O)c(O)c12 | 48*
C[C@H]1[C@@H](NC(=O)c2ccc(C(F)(F)F)cc2)CC[C@@]23CCCN2C(=O)CCC[C@@H]13 | 5
COc1cc(OC)c(-c2c3cc(O)c(=O)cc-3oc3cc(O)c(O)cc23)cc1OC | 20*
O=C(CSc1nnc(Cn2c(=O)sc3ccccc32)n1-c1ccccc1)N1CCCCCC1 | 12*
O=C(N1CCCC1)n1ncc(-c2ccc(-c3ccccc3)cc2)n1 | 0
O=C(NCCc1nnc2ccc(NCc3ccc(Cl)cc3)nn12)c1ccccc1 | 0
C[C@H]1[C@@H](OC(=O)NCc2ccccc2Cl)CC[C@@]23CCCN2C(=O)CCC[C@@H]13 | 4
CCN1C(=NCc2ccco2)N[C@@H](c2cccc(C(F)(F)F)c2)C(C(=O)OC)=C1C | 4

High-throughput results: PubChem BioAssay, The Scripps Research Institute Molecular Screening Center
